Experimental data from PubChem BioAssay (NCATS).
Results filed as inconclusive are left out. Active and inactive are the calls of the source. The call rests on the fitted dose curve; in most records, active means well fitted cell-killing curve with a large enough effect; inconclusive means small, poorly fitted or top-dose-only effect, or effect the other way; inactive means no such curve, though single readings can be large or run the other way.

Assay: Quantitative High-Throughput drug screen in 47 multiple myeloma cell lines against the NCATS MIPE library collection: Delta47_JCRB cell viability assay (AID 1918925; further: nearly all actives have a fitted effect of over 45% in size;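 on viability (% of DMSO): 0% = media-only wells and 100% = DMSO-only wells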)
Conditions: Delta47 myeloma viability, CellTiter-Glo ATP, 48 h; series mostly up to 45.8 µM; viability (% of DMSO): at the top concentration
Method in brief: (§1)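 Viability readout: CellTiter-Glo luminescence following 5 min room-temperature incubation with reagent. Prior exposure: 48 h, 37C, humidified 5% CO2, 500 cells per well.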
Potency means the concentration at half of the fitted maximal effect.

Row | Structure (SMILES) | viability (% of DMSO) | Potency
1 | CNc1nc(Nc2ccc(C(=O)N3CCOCC3)cc2OC)ncc1Cl | 121% (inactive) | –
2 | Cc1cccc2c1CC[C@H](CN1CCC(c3c(Cl)cccc3Cl)CC1)C[C@@H]2O | – | 16.6 µM (active)
3 | Cc1csc(-c2nnc(Nc3ccc(Oc4ncccc4-c4ccnc(N)n4)cc3)c3ccccc23)c1 | – | 23.5 µM (active)

Assay: Quantitative High-Throughput drug screen in 47 multiple myeloma cell lines against the NCATS MIPE library collection: EJM_DSMZ cell viability assay (AID 1918926; further: nearly all actives have a fitted effect of over 30% in size;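 on viability, % of control: 100% = DMSO-only wells and 0% = media-only wells without cells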)
Conditions: EJM myeloma cell viability, CellTiter-Glo ATP, 48 h; series mostly up to 45.8 µM; viability, % of control: at the top concentration
Method in brief: as §1

Row | Structure (SMILES) | viability, % of control | Potency
4 | O=c1cc(-c2ccc(O)c(O)c2)oc2cc(O)cc(O)c12 | 97.4% (inactive) | –
5 | CC(=O)Nc1cccc(-n2c(=O)n(C3CC3)c(=O)c3c(Nc4ccc(I)cc4F)n(C)c(=O)c(C)c32)c1 | – | 0.0372 µM (active)
6 | CCN(CCO)CCCOc1ccc2c(Nc3cc(CC(=O)Nc4cccc(F)c4)[nH]n3)ncnc2c1 | 84.8% (inactive) | –
7 | C[C@@H](NC(=O)c1ncnc(N)c1Cl)c1ncc(C(=O)Nc2cc(C(F)(F)F)c(Cl)cn2)s1 | 98.7% (inactive) | –
8 | O=C(CO)N1CCC(c2[nH]nc(-c3ccc(Cl)cc3)c2-c2ccncn2)CC1 | 106% (inactive) | –
9 | NC1(C(=O)N[C@@H](CCO)c2ccc(Cl)cc2)CCN(c2ncnc3[nH]ccc23)CC1 | – | 10.5 µM (active)
10 | Cc1cc2nc3c(=O)[nH]c(=O)nc-3n(CC(O)C(O)C(O)CO)c2cc1C (stereo not given) | – | 1.18 µM (active)
11 | CC(C)(CO)[C@@H](O)C(=O)NCCC(=O)O | 96.6% (inactive) | –
12 | COc1ccc(-c2cc3nccn3c(Nc3ncccc3C(N)=O)n2)cc1OC | – | 4.69 µM (active)
13 | CC1=C(C(=O)Nc2cc3cn[nH]c3cc2F)C(c2ccc(C(F)(F)F)cc2)CC(=O)N1 (stereo not given) | 108% (inactive) | –
14 | CCN1C[C@H](C)n2c(c(O)c3c(=O)n(Cc4ccc(F)c(Cl)c4)nc(C(=O)NC)c32)C1=O | 123% (inactive) | –
15 | Cc1cc2c(cc1C1(c3ccc(C(=O)O)cn3)CC1)C(C)(C)CCC2(C)C | 104% (inactive) | –
16 | NS(=O)(=O)c1cc(Cl)c(Cl)c(S(N)(=O)=O)c1 | 110% (inactive) | –
17 | COc1cc2ncnc(Nc3cc(Br)c(O)c(Br)c3)c2cc1OC | – | 0.003 µM (active)
18 | CN[C@@H](C)[C@H]1[C@H](O)C[C@@]2(C)[C@@H]3CC[C@H]4C(C)(C)[C@@H](NC)CC[C@@]45C[C@@]35CC[C@]12C | 95.2% (inactive) | –
19 | Cc1cnc(Nc2cccc(CN3CCOCC3)c2)nc1Nc1cccc(S(=O)(=O)NC(C)(C)C)c1 | – | 10.5 µM (active)
20 | c1cc(OCCN2CCCCC2)cc(-c2n[nH]c3ccc(-c4ncn[nH]4)cc23)c1 | – | 33.2 µM (active)
21 | O[C@@H](COc1cccc2ncccc12)CN1CCN(C2c3ccccc3[C@@H]3[C@H](c4ccccc42)C3(F)F)CC1 (stereo not given in full) | – | 23.5 µM (active)
22 | CNc1nc(Nc2ccc(C(=O)N3CCOCC3)cc2OC)ncc1Cl | 103% (inactive) | –
23 | Cc1cccc2c1CC[C@H](CN1CCC(c3c(Cl)cccc3Cl)CC1)C[C@@H]2O | – | 18.7 µM (active)
24 | OC[C@H]1O[C@@H](OCCc2ccc(O)cc2)[C@H](O)[C@@H](O)[C@H]1O | 106% (inactive) | –
25 | COC(=O)N1CCN(Cc2cccc(NC(=O)Nc3ccc(C)nc3)c2F)CC1 | 87.3% (inactive) | –
